Source: ChEMBL document CHEMBL4513216, “Probing the Open Global Health Chemical Diversity Library for Multistage-Active Starting Points for Next-Generation Antimalarials” (ACS Infect Dis, 2020)
About 8,600 (12%) of roughly 69,000 compounds showed an effect of 50% or more. This excerpt belongs to a sample that is enriched for strong results.

Each molecule was assayed on Plasmodium berghei (assay: Screen against P. berghei liver stage (PbLuc), transformed with Luciferase, at 10uM). Conditions: tested at 10 uM.
Assay type: functional, HepG2

First: CCCn1[nH]c(CNc2ccccc2)nc1=O
Second: Cc1c(Cn2c(=O)cnc3ccccc32)cnn1C
The INHIBITION of the first is lower: 32.5% for the first, 34% for the second.

Going from `CC(=O)c1cn(CC(=O)N[C@H](C(=O)O)C(C)C)c2ccccc12` to `CC(=O)NC(CC(=O)Nc1ccc(C)cn1)c1ccccc1` (stereo not given), the INHIBITION falls from 35.1% to 27.6%.

First: Cc1ccccc1N1CCCN(CC2(O)CCCNC2)CC1 (stereo not given)
Second: CCOc1ccccc1N1CCN(CC2(O)CCCNC2)CC1 (stereo not given)
The INHIBITION of the first is higher: 39.9% for the first, 29.2% for the second.

Compared with `Cc1ccc(C)c(N2CCN(CC3(O)CCNC3)CC2)c1` (stereo not given), `Cc1ccc2c(c1)C(=O)NCC1(CCN(C(=O)c3csc(C)c3)CC1)O2` is lower in INHIBITION: 50.5% for the first, -28.6% for the second.

Going from `NC(=O)c1csc(C(=O)N2CCCC(n3cccn3)C2)c1` (stereo not given) to `O=C(CCCOc1ccc(F)cc1F)N1CCCC(n2cccn2)C1` (stereo not given), the INHIBITION falls from 23.4% to 11.4%.

Going from `Cc1nc(CN(Cc2ccc3c(c2)OCCO3)C2CCCC2)no1` to `Cc1ncnc2c1CCN(Cc1ccc3c(c1)OCO3)CC2`, the INHIBITION rises from -31.8% to 41.8%.

Compared with `CCN(CC)C(=O)CN1CCCC(c2nc(C)c3c(n2)N(C)CCC3)C1` (stereo not given), `CCc1nc(C2CCCN(C(=O)CC3CCOCC3)C2)no1` (stereo not given) is lower in INHIBITION: 36% for the first, -2.19% for the second.

First: Cc1cc(N(C)C)nc(C2COCCN2Cc2csc(C)n2)n1 (stereo not given)
Second: CNc1cc(C)nc(C2COCCN2Cc2csc(C)n2)n1 (stereo not given)
The INHIBITION of the first is lower: 39.3% for the first, 53.6% for the second.

Going from `CNc1cc(C)nc(C2COCCN2CCc2ccccc2)n1` (stereo not given) to `CN(CCNc1cc(N2CCCC2CO)ncn1)Cc1ccccc1` (stereo not given), the INHIBITION falls from -2.9% to -21.2%.

Compared with `Cc1ccc(Br)cc1S(=O)(=O)NCCc1nnc[nH]1`, `Cc1cccc(C)c1NC(=O)c1cc(S(N)(=O)=O)c(C)o1` is higher in INHIBITION: 23.5% for the first, 52.7% for the second.

Going from `CC(=O)NCCC(Cc1ccccc1)c1ccco1` (stereo not given) to `Cc1ccn(CC(=O)NCCCOc2ccccc2F)c(=O)c1`, the INHIBITION rises from -24.6% to 10.9%.

Going from `CCc1nc(N)nc(N(C)Cc2nncn2CCOC)c1C` to `COCCn1cnnc1CN(C)c1nc(N)ncc1C`, the INHIBITION falls from 73.5% to 0.897%.

Going from `COCCn1cnnc1CN(C)c1nc(N)nc2c1CCCC2` to `C[C@@H]1CN(c2nc3c(cc2C(N)=O)CCC3)C[C@]1(C)O`, the INHIBITION falls from 23.3% to -13.8%.

First: CCO[C@@H]1CC[C@H]2[C@H]1OCCN2S(=O)(=O)C1CC1
Second: CN(C)C(=O)COC[C@@]12CCC[C@@H]1CN(C1CCC1)C2
The INHIBITION of the first is lower: 2.59% for the first, 12.7% for the second.

First: O=C(NCCCN1CCOCC1)c1ccc(Cl)cc1Cl
Second: Cc1ccc(C(=O)NCCCN2CCOCC2)c(Cl)c1
The INHIBITION of the first is higher: -4.52% for the first, -56.5% for the second.

Compared with `CN(c1ccc(C(=O)NCCCN2CCCCC2)c(Cl)c1)S(C)(=O)=O`, `CN(c1ccc(C(=O)NCCCN2CCCC2)c(Cl)c1)S(C)(=O)=O` is lower in INHIBITION: 70.4% for the first, 40.9% for the second.

First: CN(c1ccc(C(=O)NCCN2CCOCC2)c(Cl)c1)S(C)(=O)=O
Second: CN(c1ccc(C(=O)NCCCN2CCOCC2)c(Cl)c1)S(C)(=O)=O
The INHIBITION of the first is lower: 38.5% for the first, 46.8% for the second.

Compared with `Cc1ccc(C(=O)NCCN2CCOCC2)cc1N(C)S(C)(=O)=O`, `Cc1ccc(C(=O)NCCC2CCN(C)CC2)cc1N(C)S(C)(=O)=O` is lower in INHIBITION: 55.5% for the first, 42.1% for the second.

Compared with `CC1CCN(CCCNC(=O)c2ccc(N(C)S(C)(=O)=O)cc2Cl)CC1`, `CC1CCCN(CCCNC(=O)c2ccc(N(C)S(C)(=O)=O)cc2Cl)C1` (stereo not given) is lower in INHIBITION: 79.2% for the first, 53.7% for the second.

Compared with `Cc1cc(C)c(S(N)(=O)=O)cc1C(=O)NCCN1CCC(C)CC1`, `CN1CCC(CCNC(=O)c2ccc(N(C)S(C)(=O)=O)cc2Cl)CC1` is higher in INHIBITION: -7.83% for the first, 8.47% for the second.

First: Cc1ccc(C(=O)NC2CCN(C)CC2)cc1N(C)S(C)(=O)=O
Second: CN(c1ccc(Cl)c(C(=O)NCCCN2CCOCC2)c1)S(C)(=O)=O
The INHIBITION of the first is lower: 34.2% for the first, 63.3% for the second.

Going from `COCC(=O)N1CCC2(CC1)NC(=O)c1ccccc12` to `CNCC(=O)N1CCC(c2cccc(Oc3ccccc3)n2)CC1`, the INHIBITION falls from 46.7% to 29.5%.

First: Cc1ccc(CN2CC[C@@H]3[C@@H](CO[C@H]3CN3CCN(C)CC3)C2)s1
Second: CC(C)CCN1CCN(CC(=O)Nc2ccc3nsnc3c2)CC1
The INHIBITION of the first is lower: -35.9% for the first, 58.3% for the second.

Going from `NC(=O)C1CCN(CC(=O)N(Cc2ccccc2)Cc2nccs2)CC1` to `NCC(=O)N1CCC(c2cccc(Oc3ccccc3)n2)CC1`, the INHIBITION rises from 2.15% to 75.9%.

First: O=C(Cc1ccon1)N1CCc2cc(Br)sc2C1
Second: CNc1cc2c(nn1)CCN(C(=O)c1coc(Br)c1)C2
The INHIBITION of the first is lower: -28.9% for the first, 3.73% for the second.

Compared with `CC(C)c1nnc(CN2CCCC(c3cc(C(N)=O)[nH]n3)C2)o1` (stereo not given), `CC(C)c1nc(C2CCCN(C(=O)CN(C)S(C)(=O)=O)C2)no1` (stereo not given) is lower in INHIBITION: 33.7% for the first, -1.35% for the second.

Going from `CCc1nc(CC2CN(c3ncnc4nc(C)cc(C)c34)CCO2)no1` (stereo not given) to `CCc1cc(N2CCCC(c3noc(CC)n3)C2)ncn1` (stereo not given), the INHIBITION rises from 22% to 58.5%.

Compared with `CN(C)CCCNC(=O)c1ccc(Cl)cc1Cl`, `CN(C)CCCNC(=O)c1cc(Cl)ccc1Cl` is lower in INHIBITION: 16% for the first, 4.93% for the second.

Going from `Cc1nc(-c2noc3ccc(C(=O)NCCN4CCOCC4)cc23)cs1` to `Cc1nc(-c2noc3ccc(C(=O)NCCN4CCOCC4)cc23)co1`, the INHIBITION rises from 46.7% to 63%.

Compared with `CC1CCCN(CCCNC(=O)c2cn(C)nc2-c2cccnc2)C1` (stereo not given), `CCc1nc(C2CCCN(C(=O)c3ccccc3Cl)C2)no1` (stereo not given) is higher in INHIBITION: 13.2% for the first, 42% for the second.

Going from `Cc1nc(-c2noc3ccc(C(=O)NCCN(C)C)cc23)co1` to `CN(C)CCCNC(=O)c1ccc(N(C)S(C)(=O)=O)cc1Cl`, the INHIBITION rises from 8.31% to 64.1%.

Compared with `Cc1ncsc1C(=O)NCc1ccnc(N2CCN(C)CC2)c1`, `CC(=O)c1cccc(NC(=O)c2cnc(N3CCN(C)CC3)nc2C)c1` is lower in INHIBITION: 12.85% for the first, 7.83% for the second.

First: CCc1cnc(N2C[C@@H]3C[C@H](C(=O)N4CCOCC4)[C@H](C2)O3)nc1
Second: O=C([C@@H]1COC[C@H]2CN(c3ccncn3)C[C@H]21)N1CCCC1
The INHIBITION of the first is higher: 28.5% for the first, -10.3% for the second.

Compared with `CCOC(=O)N1[C@@H](c2ccco2)[C@@H](C(=O)O)C[C@]12CCCCNC2=O`, `CCc1nc(C2CCCN(C(=O)c3ccccc3O)C2)no1` (stereo not given) is higher in INHIBITION: -8.8% for the first, 37.9% for the second.

First: O=C(O)c1cnc(N2CCCC2)nc1COc1ccccc1
Second: CC(=O)N1CCC(c2cccc(Oc3ccccc3)n2)CC1
The INHIBITION of the first is lower: -14.8% for the first, 9.98% for the second.

Compared with `Cc1cnn(C2CN(CC(=O)NCC(C)C)C2)c1`, `Cc1cnn(CC2CCCN2C(=O)Cc2c(C)nc(C)[nH]c2=O)c1` (stereo not given) is higher in INHIBITION: 16.9% for the first, 31.8% for the second.

First: CCn1cnnc1C1CCN(C(=O)c2ccoc2C)CC1
Second: CCc1nc(C2CCCN(C(=O)c3ccccc3F)C2)no1 (stereo not given)
The INHIBITION of the first is lower: -5.07% for the first, 60.5% for the second.

Compared with `c1ccc(COc2cccc(CNC3CCc4ncnn4C3)c2)cc1` (stereo not given), `O=C(CCOc1ccccc1F)NC1CCCN(c2ccccn2)C1` (stereo not given) is lower in INHIBITION: 33.6% for the first, -3.71% for the second.

Compared with `O=C(N1CCOCC1)N1C2CCC(O)(CC2)C1CN1CCOCC1` (stereo not given), `O=C(COC[C@@]12CCC[C@@H]1CN(C1CCCC1)C2)N1CCCC1` is lower in INHIBITION: 44.2% for the first, 34.9% for the second.

Compared with `Cc1ncc(CC(=O)N2CCCCC2CCN2CCCC2)c(=O)[nH]1` (stereo not given), `Cc1ncc(CC(=O)N2CCC(N3C[C@@H](C)O[C@@H](C)C3)CC2)c(=O)[nH]1` is lower in INHIBITION: 61.8% for the first, 37.4% for the second.

Compared with `N#CC1(NC(=O)c2cc(Cl)ccc2OC(F)F)CCOCC1`, `Cc1oc(C(=O)Nc2ccccc2F)cc1S(N)(=O)=O` is lower in INHIBITION: 45.4% for the first, 17.5% for the second.

Going from `O=C(NN1CCCc2ccccc21)c1c[nH]c(=O)[nH]1` to `O=C(c1c[nH]c(=O)[nH]1)N1CCc2ccccc21`, the INHIBITION rises from 32.3% to 90.7%.

Going from `O=C(c1ccc(=O)[nH]n1)N1CCc2ccccc21` to `O=C(C1CCCOC1)N1CCN(CC(F)(F)F)c2ccccc21` (stereo not given), the INHIBITION falls from 38.8% to 11.3%.

Going from `CCOC(=O)c1n[nH]cc1-c1cncn1CCCn1nc(C)cc1C` to `CNC(=O)COC(=O)c1ccn(-c2ccc(Cl)c(Cl)c2)n1`, the INHIBITION rises from 15.9% to 35.7%.

Compared with `CCn1cc(Br)c(C(=O)NCc2ccc(F)cc2)n1`, `O=C(NCc1ccc(-n2cncn2)nc1)c1cnccn1` is higher in INHIBITION: -34% for the first, 48.3% for the second.

Going from `Cc1oc(C(=O)Nc2cccc(Cl)c2C)cc1S(N)(=O)=O` to `CS(=O)(=O)NC(=O)c1ccn(-c2ccc(Cl)c(Cl)c2)n1`, the INHIBITION rises from -74.6% to -43.9%.

Going from `Cc1nccc(CNC(=O)Nc2cc(C(F)(F)F)c[nH]c2=O)n1` to `COC(=O)CNC(=O)c1ccn(-c2ccc(Cl)c(Cl)c2)n1`, the INHIBITION rises from 8.38% to 51.6%.

First: O=C1N(Cc2cccc(F)c2)CCC12CCN(c1ccccn1)CC2
Second: O=C(c1cc(F)ccc1O)N1CCN(C2CCSC2)CC1 (stereo not given)
The INHIBITION of the first is higher: -15.9% for the first, -75.7% for the second.

Going from `c1ccc(OC[C@]23COC[C@H]2CN(C2CCOCC2)C3)nc1` to `c1cncc(OC[C@]23COC[C@H]2CN(C2CCC2)C3)c1`, the INHIBITION rises from -4.32% to 20.6%.

First: O=C(COC[C@@]12CCC[C@@H]1CN(C1CCC1)C2)N1CCCC1
Second: O=C(COC[C@]12COC[C@H]1CN(C1CCC1)C2)N1CCCC1
The INHIBITION of the first is lower: 27.6% for the first, 60.2% for the second.

Going from `CN(C)C(=O)COC[C@]12COC[C@H]1CN(C1CCCC1)C2` to `CN(C)C(=O)COC[C@@]12CCC[C@@H]1CN(C1CCCC1)C2`, the INHIBITION falls from 56.6% to -25.7%.

Going from `C1CC(N2C[C@@H]3COC[C@]3(COCC3CCOCC3)C2)C1` to `CN(C)Cc1cnc2n1CCN(C(=O)NC1CCCC1)CC2`, the INHIBITION falls from 55.7% to 43.8%.

Compared with `Nc1ncnc2nc(C3CCCCN3)ccc12` (stereo not given), `CCc1nc(C2CCCN(c3ncccn3)C2)no1` (stereo not given) is lower in INHIBITION: 26.45% for the first, -113% for the second.

Compared with `Cc1ccc(CN2CCN(CC(=O)Nc3ccc4nsnc4c3)CC2)o1`, `CCC(CC)CN1CCN(CC(=O)Nc2ccc3nsnc3c2)CC1` is lower in INHIBITION: 46.1% for the first, 8.99% for the second.

Going from `CCc1nc(C2CCCN(c3ncc(Br)cn3)C2)no1` (stereo not given) to `CCc1nc(C2CCCN(C(=O)CN(C)S(C)(=O)=O)C2)no1` (stereo not given), the INHIBITION rises from 31.7% to 51.3%.
